Bioassay records (PubChem)
IL-1B inflam inh – blocks inflammasome-driven IL-1 beta release. THP-1 LPS/ATP IL-1B secretion, AlphaLISA, 16 h; hits give low values. activity change, % at 57.5 µM. 360,000 tested, 4.7% active. AID 743279; in the data active = activity change below about -50%; inconclusive = mostly about -30% to -49%
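THP-1 cells pretreated 1 hr with compounds (up to 57.5 uM final), then stimulated with LPS (250 ng/mL final) plus ATP (1.25 mM final); secreted IL-1B measured by AlphaLISA after 16 hr, decreased signal indicating inhibition.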
DT40 TDP1 no CPT – qHTS for Inhibitors of human tyrosyl-DNA phosphodiesterase 1 (TDP1): qHTS in cells in absence of CPT. DT40 Tdp1-/- hTDP1 cells, no CPT, ATP luminescence, 48 h. 420,000 tested, 15% active. AID 686978, 2013. Potency, µM (doses to about 46.2 µM), for inactives: top-dose activity change, negative = growth inhibition, most hits filed as inhibitors; also: potency is read from the fitted curve at half-maximal effect; nearly all actives have a fitted effect of over 55% in size
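Growth kinetics read by CellTiter-Glo luminescence after ≥48 hr at 37 °C. Cells: DT40 Tdp1-/- stably carrying human TDP1, 400 per well, compound exposure in the absence of CPT (DMSO vehicle).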
TDP1 cell CPT – DT40-hTDP1 cell growth loss with CPT | chicken DT40 Tdp1-/-;hTDP1 cells + 20 nM CPT, ATP luminescence, 48 h | Potency, µM (doses to about 46.2 µM), for the others: top-dose activity change, negative = growth inhibition, usual class: inhibitors | 420,000 tested, 12% active | AID 686979; also: potency is read from the fitted curve at half-maximal effect; nearly all actives have a fitted effect of over 55% in size
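Chicken DT40 Tdp1-/- cells complemented with human TDP1, 400 cells/well, exposed to compounds plus 20 nM camptothecin for at least 48 h at 37 C; viability read as ATP content by CellTiter-Glo luminescence.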
Gal4-VP16 FLuc – Gal4-VP16 reporter inhibition counter-screen. Drosophila S2 Gal4-VP16 UAS-luciferase, luminescence, 20 h. Potency, µM (titrated, usually from 53.6 µM), inactives show at the highest dose activity, negative = inhibition, actives largely listed as inhibitors. 310,000 tested, 3.5% active. AID 2546;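 also: Gal4-VP16 expression switched on by copper sulfate through the metallothionein promoter; potency is read from the fitted curve at half-maximal effect; nearly all actives have a fitted effect of over 50% in size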
RORgamma inh – blocks mouse ROR gamma transcriptional activity. Potency, µM (series often up to 53.6 µM), without a hit: at the top dose activity change, negative = inhibition, actives largely listed as inhibitors. 310,000 tested, 5.4% active. Drosophila S2 Gal4-RORgamma UAS-luciferase reporter, 20 h; also: potency is read from the fitted curve at half-maximal effect; nearly all actives have a fitted effect of over 60% in size
Target sequence (P51450 whole entry, looked up, the tested form may be a part): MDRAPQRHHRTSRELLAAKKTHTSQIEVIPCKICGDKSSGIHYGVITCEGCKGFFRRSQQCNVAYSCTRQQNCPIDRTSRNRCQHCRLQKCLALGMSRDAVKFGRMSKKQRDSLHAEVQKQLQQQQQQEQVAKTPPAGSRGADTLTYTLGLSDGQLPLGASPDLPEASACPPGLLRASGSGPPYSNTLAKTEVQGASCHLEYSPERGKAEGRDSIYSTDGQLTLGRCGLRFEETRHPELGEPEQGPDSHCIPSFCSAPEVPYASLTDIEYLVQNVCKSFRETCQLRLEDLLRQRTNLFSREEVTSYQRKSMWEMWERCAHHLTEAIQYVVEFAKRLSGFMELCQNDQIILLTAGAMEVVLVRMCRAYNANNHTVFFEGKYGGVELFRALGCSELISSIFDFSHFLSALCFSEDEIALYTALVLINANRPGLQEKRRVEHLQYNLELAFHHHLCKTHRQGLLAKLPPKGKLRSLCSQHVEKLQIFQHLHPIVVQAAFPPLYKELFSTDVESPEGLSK
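Compounds are pin-transferred onto Drosophila Schneider cells expressing a copper-inducible Gal4–ROR gamma transactivation domain fusion. After 1 hr, copper sulfate is added to 700 uM final; luciferase is read 20 hr later.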
ELG1 repair inh – inhibitors of ELG1-dependent DNA repair in HEK293T cells; HEK293T ELG1-luciferase reporter, luminescence, 16 h; DNA damage induced by 5-fluorouridine; Potency, µM (titrated, usually from 46.1 µM), inactives show at the highest dose activity change, negative = inhibition, actives largely listed as inhibitors; 330,000 tested, 2.3% active; AID 504467; also: potency is read from the fitted curve at half-maximal effect; nearly all actives have a fitted effect of over 55% in size
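5-Fluorouridine DNA damage + compound/DMSO, 2,000 cells/well, 16 h, 37 °C/5% CO2. ONE-Glo, 30 min RT, luminescence. Readout = decrease in reporter signal.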
* hit, by the source's call; ! = not active in a repeat; [ ] = another dose, or the depositor's remark. This is a sample that favours compounds with a hit; in the whole collection about 21% have one here. Unless noted, calls follow the shape of the dose curve; as a rule, active = well fitted curve in the direction sought with a large enough effect; inconclusive = small, poorly fitted or top-dose-only effect, or another doubt; inactive = no such curve, though single readings can be large; an effect the other way counts as inactive or inconclusive. % is scaled to controls: 0 for no effect and ±100 for the full control effect.

How did Cc1ccc(-c2nc(CCNC(=O)C(=O)Nc3ccc(C)c(C)c3)cs2)cc1 do in these assays?
DT40 TDP1 no CPT: 1.1%; TDP1 cell CPT: -9.3%

How did CCc1nc(-c2cc(S(=O)(=O)N3CCN(c4ccccc4)CC3)ccc2OC)no1 do in these assays?
DT40 TDP1 no CPT: 5.4%; TDP1 cell CPT: 2.5%

What do the screens show for `CCn1c2ccccc2c2cc(NC(=O)c3ccco3)ccc21`?
IL-1B inflam inh: -52.3*; DT40 TDP1 no CPT: inconclusive; TDP1 cell CPT: inconclusive; Gal4-VP16 FLuc: 9.8%; RORgamma inh: 25.7%; ELG1 repair inh: -15.9%

Results for Cc1nc2c(C(=O)NCCc3ccc(Cl)cc3)c[nH]n2c(=O)c1Cc1ccc(Cl)cc1 ?
DT40 TDP1 no CPT: inconclusive; TDP1 cell CPT: -5.4%

Results for CC(C)(C)OC(=O)N1CCC(c2c(C(=O)N3CCCCC3)cnn2-c2ccccc2Cl)CC1 ?
DT40 TDP1 no CPT: inconclusive; TDP1 cell CPT: 18.4µM*

What do the screens show for `CCCC(=O)N1c2nc(C(C)C)nn2C2(CCCCC2)[C@@H]2CCCC[C@@H]21`?
DT40 TDP1 no CPT: 9.2µM*; TDP1 cell CPT: 10.3µM*

Results for COCCN1CCN(C(=O)c2cnn(-c3nccc(-c4ccccc4OC)n3)c2-c2ccco2)CC1 ?
DT40 TDP1 no CPT: -10.0%; TDP1 cell CPT: -0.8%[9.04 µM]

Results for O=C1C=CC(=O)C(CNc2ccc(C(=O)OCc3ccccc3)cc2)=C1 ?
IL-1B inflam inh: -100.2*; DT40 TDP1 no CPT: 4.11µM*; TDP1 cell CPT: 5.8µM*

Results for CCOC(=O)c1c(-c2ccccc2)nnn1-c1nc(OC)nc(N2CCOCC2)n1 ?
IL-1B inflam inh: -17.0; DT40 TDP1 no CPT: 16.4µM*; TDP1 cell CPT: 23.1µM*; Gal4-VP16 FLuc: -1.6%; RORgamma inh: 12.8%; ELG1 repair inh: -8.6%

How did CN1C(=O)CC(C(=O)Nc2ccc(C(=O)O)cc2)SC1=Nc1ccc(Cl)cc1 (stereo not drawn) do in these assays?
DT40 TDP1 no CPT: -1.7%; TDP1 cell CPT: 4.0%

How did Cn1c(=O)c2c(nc(NCc3ccccc3)n2CC(=O)NCc2ccccc2)n(C)c1=O do in these assays?
IL-1B inflam inh: 9.5; DT40 TDP1 no CPT: -28.4%; TDP1 cell CPT: 4.4%; Gal4-VP16 FLuc: -7.4%; RORgamma inh: -4.6%; ELG1 repair inh: -16.8%

What do the screens show for `CC1(C)Cc2ccccc2-c2nnc(-c3ccc4ccccc4n3)n21`?
IL-1B inflam inh: 11.7; DT40 TDP1 no CPT: inconclusive; TDP1 cell CPT: -25.4%; Gal4-VP16 FLuc: -1.2%; RORgamma inh: -27.0%; ELG1 repair inh: -19.1%

What do the screens show for `CSc1nsc(SC)c1-c1ccc(Cl)cc1`?
IL-1B inflam inh: 19.4; DT40 TDP1 no CPT: -8.7%; TDP1 cell CPT: -24.0%

How did Cc1cc(C)c2oc(=O)cc(CN3CCN(Cc4ccccc4)CC3)c2c1 do in these assays?
IL-1B inflam inh: 5.1; DT40 TDP1 no CPT: inconclusive; TDP1 cell CPT: 18.4µM*; Gal4-VP16 FLuc: 1.8%; RORgamma inh: 33.7%; ELG1 repair inh: -16.1%

What do the screens show for `O=C(COC(=O)c1cc2c(s1)CCCC2)Nc1ccc(Cl)cn1`?
IL-1B inflam inh: 28.3; DT40 TDP1 no CPT: 14.5%; TDP1 cell CPT: -19.0%; Gal4-VP16 FLuc: -15.3%; RORgamma inh: 4.3%; ELG1 repair inh: inconclusive
